Reference: PubChem BioAssay (Tox21)
Several values for one entry are separate records, joined by “and”; a condition that tells them apart may be missing. Identical values can stand only once. Results filed as inconclusive are left out. Some structures have more than one record in an assay (separate samples or runs), and their calls can disagree. Activity calls are given as the source filed them. Calls follow the shape of the dose curve; as a rule, active = well fitted cell-killing curve with a large enough effect in the repeat runs; inconclusive = weak or mixed curves, or effect the other way; inactive = no such curve, though single readings can be large or run the other way.

Experiment: qHTS assay for identifying genotoxic compounds that show differential cytotoxicity against isogenic chicken DT40 cell lines with known DNA damage response pathways - wild type cell line (AID 743012); also: nearly all actives have a fitted effect of over 60% in size
Conditions: DT40 wild type chicken cells viability, CellTiter-Glo, 40 h; series mostly up to 68.4 µM; activity change, negative = cytotoxicity: at the top concentration
Source text: U.S. Tox21 Program National Center for Advancing Translational Sciences [NCATS] NIH Chemical Genomics Center [NCGC] U.S. Environmental Protection Agency [EPA] National Institutes of Environmental Health Sciences [NIEHS] National Toxicology Program [NTP] U.S. Food and Drug Administration [FDA] Tox21 Assay Overview: DNA repair pathways play a critical role in cellular homeostasis by repairing DNA damage induced by endogenous processes and xenobiotics. Isogenic chicken DT40 cell lines deficient in different DNA repair pathways can be used to identify genotoxic compounds and aid in characterizing the nature of the DNA damage induced. Two DNA repair-deficient cell lines with disrupted genes, Rad54/Ku70 or Rev3, were used to screen the Tox21 10K compound library. Possible genotoxicity was based on the presence of a significant increase in cytotoxicity in one or more of the DNA repair-deficient cell lines compared to that observed in the parental DNA repair-proficient cell line. CellTiter Glo viability assay (Promega, Madison, WI) was used to measure cell viability in these cells after compound treatment. This assay includes the data from the wild type cell line.
Tox21 Assay Protocol Summary: 300 DT40 wild type cells in 5 uL/well were dispensed into white, solid-bottom 1536-well plates using a Multidrop Combi (ThermoFisher Scientific, Waltham, MA) dispenser. After the assay plates were incubated at 37 C/5% CO2 for approximately 0.5 hour, 23 nL of compounds dissolved in DMSO, positive controls or DMSO only was transferred into the assay plate by a pintool work station (Kalypsys, San Diego, CA). The assay plates were incubated at 37 C/5% CO2 for 40 hours. After 5 uL per well of CellTiter-Glo reagent was added into each well of the assay plates, the plates were incubated for 30 min at room temperature and the luminescence intensity of the plates was measured using a ViewLux (PerkinElmer, Shelton, CT) plate reader.
% is scaled to controls: 0 for no effect and ±100 for the full control effect; potency is read from the fitted curve at half-maximal effect.

Row | Structure (SMILES) | activity change, negative = cytotoxicity | Potency
1 | O=C(O)c1ccc2cc(C(=O)O)ccc2c1 | -10.3% [at 95 µM] (inactive) | 
2 | NC[C@H]1O[C@H](O[C@H]2[C@H](O[C@@H]3O[C@H](CO)[C@@H](O)[C@H]3O)C(O)[C@H](N)C[C@@H]2N)[C@H](N)[C@@H](O)[C@@H]1O (stereo not given in full) | 6% [at 31.4 µM] (inactive) | 
3 | Nc1nc2c(ncn2COCCO)c(=O)[nH]1 |  | 2.54 µM (active)
4 | Cc1ccc(N/N=c2\c(=O)cc/c(=N\Nc3ccc(S(=O)(=O)O)cc3)c2=O)c(C)c1 | 11.1% (inactive) | 
5 | Clc1ccnc(Cl)n1 | 3.75% [at 95 µM] (inactive) | 
6 | Cc1c2ccccc2c(C)c2c1ccc1ccccc12 |  | 30.3 µM (active) and 3.06 µM (active)
7 | CCC(C)(CCC(C)C)C(=O)[O][Sn]([CH3])([CH3])[O]C(=O)C(C)(CC)CCC(C)C (stereo not given) |  | 54.5 µM (active)
8 | O=C(Nc1ccc2c(O)c(N=Nc3ccc(N=Nc4ccc(S(=O)(=O)O)cc4)cc3)c(S(=O)(=O)O)cc2c1)c1ccccc1 | -29.7% (inactive) | 
9 | Nc1ccc(NCCO)c([N+](=O)[O-])c1 | -11.8% (inactive) | 
10 | COc1ccc(NC(=O)CC(C)=O)cc1 | 20.2% (inactive) | 
11 | C=CC(C)(CCC=C(C)C)OC=O (stereo not given) | -6.08% (inactive) | 
12 | [Cu+] |  | 54.5 µM (active)
13 | CC(=O)[C@H]1CC[C@H]2[C@@H]3CCC4=CC(=O)CC[C@]4(C)[C@H]3CC[C@]12C |  | 6.68 µM (active) and 13.6 µM (active) and 7.7 µM (active)
14 | CC1(C)[C@@H](O)CC[C@]2(C)[C@H]3C(=O)C=C4[C@@H]5C[C@@](C)(C(=O)O)CC[C@]5(C)CC[C@@]4(C)[C@]3(C)CC[C@@H]12 |  | inactive
15 | Cc1ccc(O)c(N)c1 |  | 54.5 µM (active)
16 | CCCCCCCCCCCCOC(=O)c1ccc(O)cc1 | 1.42% [at 95 µM] (inactive) | 
17 | O=C1CCc2ccc(OCCCCN3CCN(c4cccc(Cl)c4Cl)CC3)cc2N1 |  | 5.96 µM (active)
18 | COc1cc2nc(N3CCN(C(=O)c4ccco4)CC3)nc(N)c2cc1OC |  | 10.6 µM (active)
19 | COC1=C(OC)C(=O)C(CCCCCCCCCCO)=C(C)C1=O |  | 8.41 µM (active)
20 | CNC(=O)c1ccccc1Sc1ccc2c(/C=C/c3ccccn3)n[nH]c2c1 |  | 2.11 µM (active)

Row | Structure (SMILES) | activity change, negative = cytotoxicity | Potency
21 | CCCCCCC1CCCC(=O)O1 (stereo not given) | 14.7% (inactive) | 
22 | CC(C)OC(=O)C(O)(CC(=O)O)CC(=O)O | -4.37% (inactive) | 
23 | C/C=C/C=C/COC(=O)C(C)C |  | 13.7 µM (active)
24 | CC(=O)OCC=C(C)C | 7.49% (inactive) | 
25 | CCN(CCN)c1cccc(C)c1 |  | 69.2 µM (active) and inactive
26 | O=C(O)[C@H](O)[C@@H](O)[C@H](O[C@@H]1O[C@H](CO)[C@H](O)[C@H](O)[C@H]1O)[C@H](O)CO | 2.85% [at 31.4 µM] (inactive) | 
27 | CC(=O)Oc1cc2c(s1)CCN(C(C(=O)C1CC1)c1ccccc1F)C2 (stereo not given) | -11.6% (inactive) | 
28 | CN(C)Cc1cc(C(C)(C)C)c(O)c(C(C)(C)C)c1 |  | 17.2 µM (active)
29 | CCC(CC)C(C)CCOC(C)=O (stereo not given) | 15.9% (inactive) | 
30 | CCCC(=O)OCCc1ccccc1 | 0.524% (inactive) | 
31 | NC(=O)c1cccc([N+](=O)[O-])c1 | 4.91% (inactive) | 
32 | C#C[C@]1(OC(C)=O)CC[C@H]2[C@@H]3CCC4=C/C(=N/O)CC[C@@H]4[C@H]3CC[C@@]21CC |  | 9.44 µM (active)
33 | CCOc1ccc2ccccc2c1C(=O)N[C@@H]1C(=O)N2[C@@H]1SC(C)(C)[C@@H]2C(=O)O | 6.71% [at 31.4 µM] (inactive) | 
34 | O=C1c2ccccc2C(=O)N1SC1CCCCC1 |  | 15.3 µM (active) and 5.45 µM (active)
35 | Clc1sc(Cl)c(Cl)c1Cl | -2.04% (inactive) | 
36 | COc1cccc2c1C(=O)c1c(O)c3c(c(O)c1C2=O)C[C@@](O)(C(C)=O)C[C@@H]3O[C@H]1C[C@H](N)[C@H](O)[C@H](C)O1 |  | 23.7 nM (active) and 21.8 nM (active)
37 | CC[N+](CC)(CC)CCOC(=O)C(C1CCCC1)C1CCCC1 |  | 5.31 µM (active)
38 | Oc1c(I)cc(Cl)c2cccnc12 |  | 18.8 µM (active) and 15.3 µM (active)
39 | CCCCC/C=C\C/C=C\CCCCCCCC(=O)O | 0.747% (inactive) | 
40 | O=[N+]([O-])c1cccc(C(F)(F)F)c1 | 2.52% [at 95 µM] (inactive) | 
